# The list is not random: actives were taken first. Their share in the collection is about 1.9%.
# CaV13 ICDI inh: Primary screen for inhibitors of IQ motif and Ca2+-dependent inactivation inhibitor domain binding in CACNA1D, Förster resonance energy transfer in living cells, …; HEK cells, CFP/YFP FRET ICDI-IQ, plate reader, 10 min; percent FRET-ratio fall versus neutral wells; inhibition, % at 12.3 µM; 340,000 compounds, 0.098% hits;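 active = mean replicate inhibition of at least 30% and at least 1% of replicates passing that level; inconclusive = only one of the two criteria is met; inactive = neither criterion is met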;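 note: 0% = median of the neutral control wells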
# Pemphigus Ab inh: blocks pemphigus antibody binding to human desmoglein-3; P32926; DSG3-coupled beads, scFv-anti-DSG3-GFP binding, flow cytometry; hits give low values; binding (percent of control), % at 10 µM; 310,000 compounds, 0.48% hits; AID 588358;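 active = binding more than 3 SD below its plate's average and above zero; inconclusive = below that plate limit but binding exactly zero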;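 note: hits lower antibody fragment binding to DSG3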
# Vif inh: blocks HIV Vif function; 340,000 compounds, 0.35% hits; HEK293T cells, Vif self-association by quenched fluorescence, imaging, 24 h; inhibition, % at 7.49 µM; AID 602346; in the data active = inhibition above about 50%, passing the limit was not always enough; inconclusive = no clear call, values can overlap the other calls; inactive = below about 31%
# ATG4B inhibitor: blocks human ATG4B protease cleavage of LC3 substrate; Q9Y4P1; ATG4B cleavage of LC3-PLA2, NBD-HPC fluorescence, 1 h; inhibition, % at 8.33 µM; 340,000 compounds, 0.51% hits; AID 504462; in the data active = inhibition above about 40%
# NSD2 HMT inh: blocks human histone methyltransferase NSD2; NSD2 peptide methylation, AlphaScreen, 120 min; inhibition, % at 12.5 µM; 310,000 compounds, 0.54% hits; in the data active = inhibition above about 50%
# N-glyco inh: blocks N-linked glycosylation in D54 reporter cells. reporter increase, % at 12.5 µM. 360,000 compounds, 0.23% hits. D54 ERlucT glycosylation luciferase reporter, 24 h; percent of 100 nM tunicamycin response;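 active = mean luciferase reporter signal, scaled so untreated is 0 and the glycosylation-blocking control 100, at or above a set limit in every replicate; inconclusive = mean reaches the limit but not every replicate does; inactive = mean below the limit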;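 note: luciferase carries N-glycosylation sites so blocking glycosylation raises the light; 0% = median of neutral control wells and 100% = median of 100 nM tunicamycin wells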
# * = called active by the depositor; ? = inconclusive; · = no result given; + = active, no number.
SMILES,CaV13 ICDI inh,Pemphigus Ab inh,Vif inh,ATG4B inhibitor,NSD2 HMT inh,N-glyco inh
Clc1ccc(CN2CCN(/N=C/c3ccco3)CC2)cc1,-3.7,·,4.4,-3.5,-0.5,-1.6
CNC(=O)CSc1nc2ccccc2c(=O)n1C1CCCCC1,-19.1,113.8,-0.5,12.7,-4.1,5.2
CCC(=O)NC(=S)Nc1ccccc1F,-6.0,·,-5.8,-7.9,0.7,0.2
Cc1nc2ccc(S(=O)(=O)Nc3ccc(-c4nc5cccnc5s4)cc3)cc2s1,139.2*,101.2,19.0,-6.0,·,-1.8
NS(=O)(=O)c1cnccc1Nc1cccc(Br)c1,-19.2,99.5,-2.6,1.0,3.2,-0.3
COc1ccc2nc(NC(=O)c3ccc(NC(=O)C4CCCO4)cc3)sc2c1 (stereo not drawn),-5.5,115.0,-3.6,-11.6,1.4,-6.0
COc1cccc(-c2nc(N3CCN(C)CC3)c3ccccc3n2)c1O,-2.6,98.3,-8.6,-12.1,20.4,129.3*
Cc1cccc(-n2cnc(C(=O)NC3CCCCCC3)c2)n1,·,106.2,-0.3,-8.3,-1.5,-0.7
O=C(CCc1ccccc1)Nc1ccccc1,-1.8,90.5,55.3*,8.6,·,-0.8
CC(C)Cc1nc(S(=O)(=O)c2ccc(Cl)cc2)c(N2CCOCC2)o1,·,102.6,7.6,-3.3,·,3.8
Cc1nn(Cc2ccc(F)cc2)c2sc(C(=O)Nc3ccccc3N3CCOCC3)cc12,-3.4,85.6*,1.1,-10.9,-0.2,-2.4
CCC(=O)Nc1c(C#N)c2nc3ccccc3nc2n1-c1ccc(C)cc1,-2.7,91.4,-0.1,-0.8,42.9,-2.8
Cc1cc2cc(CNC(=O)NC3CCCCC3)ccc2[nH]1,-4.4,73.7*,19.1,-7.0,37.4,1.9
O=C1NC[C@H](Cc2ccccc2)N(C[C@@H]2CCCN2C[C@H](Cc2ccc(O)cc2)N2C[C@H](Cc3ccc(O)cc3)N(CCc3ccccc3)C(=O)C2=O)C1=O,-6.7,·,·,·,·,·
CC1(C(=O)N2CCC(CO)(Cc3cccc(C(F)(F)F)c3)CC2)CC1,-4.9,97.5*,2.9,4.7,-3.6,0.0
COc1ccc(-c2cc(C)no2)cc1S(=O)(=O)Nc1ccccc1,-6.5,83.7,4.9,-19.6,-1.0,44.8*
CC(Sc1nc2c(c(=O)[nH]1)CCCC2)C(=O)Nc1ccc(Br)cn1 (stereo not drawn),-2.4,106.3,0.4,-4.4,-1.9,1.7
O=C(c1ccccc1)c1c[nH]c2ccccc12,-3.3,102.8,-5.4,2.0,-2.5,0.5
NS(=O)(=O)c1ccc(N/N=C/c2ccccc2Br)cc1,3.6,97.2,5.9,-19.1,2.6,1.8
COc1ccc(/C(C)=N/Nc2ncc(Cl)cc2Cl)c(O)c1,-5.4,95.6,·,2.5,-5.1,-1.1
O=C(O)CCCC(=O)Nc1ccc(N=Nc2ccccc2)cc1,-4.4,91.6,·,-3.8,2.2,0.6
COc1ccc(-n2nc3c(N4CCC(C(=O)NCc5ccccc5C)CC4)nnc(C)c3c2C)cc1,·,·,-5.1,54.1*,-8.0,-10.7
O=C(CCCCCCCC(=O)c1ccccc1)c1ccccc1,7.5,101.1,1.5,12.7,-5.3,-0.8
CCOC(=O)/C=C(\C)Sc1cc(=O)oc2ccccc12,-4.9,·,-3.0,-7.1,-1.1,25.1*
CCOc1ccc(OCC(=O)N(CCC2=CCCCC2)c2c(N)n(Cc3ccccc3)c(=O)[nH]c2=O)cc1,-15.2,109.5,-8.6,·,-3.0,79.7*
SMILES,CaV13 ICDI inh,Pemphigus Ab inh,Vif inh,ATG4B inhibitor,NSD2 HMT inh,N-glyco inh
NC(=O)[C@@H]1CC2(CC(c3cccc(NC(=O)CC(c4ccccc4)c4ccccc4)c3)=NO2)CN1C(=O)[C@@H]1CCC(=O)N1 (stereo partly drawn),-10.7,103.4,·,-9.2,·,1.5
COCCCNC(=O)c1cccn2c(=O)c3cc4ccccc4cc3nc12,-9.6,124.4,31.2,-40.9,85.2*,19.8
O=S(=O)(c1ccccc1)N(F)S(=O)(=O)c1ccccc1,-5.8,·,58.9*,-7.6,0.2,1.1
O=C1Nc2ccccc2O/C1=C\c1c(F)cccc1Cl,-16.4,95.7,-12.3,0.8,-5.3,-1.5
COc1cc(OC)cc(-c2sc3ccc(OC)cc3c2-c2ccc(OCCN3CCOCC3)cc2)c1,·,104.4,61.1*,-1.5,·,-3.4
COCCN(CCOC)C(=O)c1sc2nc(-c3ccccc3)cn2c1C,-5.0,·,3.9,-3.2,-1.4,0.9
CCCNC(=O)C1(C)CCCN(Cc2ccc(-c3ccccc3)o2)C1 (stereo not drawn),-9.0,·,-8.7,·,0.4,-9.1
Cc1ccc2c(c1)C(c1ccc(N3CCOCC3)cc1)=NNC(c1cccs1)=N2,-6.0,100.5,-7.3,13.0,11.4,-2.4
COc1cc(CNCCCN2CCOCC2)cc(Cl)c1OCC(=O)NC(C)(C)C,-18.8,97.3,-9.5,1.3,-3.1,-0.6
S=c1[nH]nc(-c2cc(-c3ccccc3)n[nH]2)n1/N=C/C(Br)=C/c1ccccc1,-2.5,109.8,20.1,-2.9,2.2,32.2*
COc1cc(C(=O)OCCc2cc3ccccc3c(=O)o2)cc(OC)c1OC,-6.0,103.8,·,-14.3,·,27.0*
COc1ccc2oc(=O)c(C(=O)C[n+]3cccc(C)c3)cc2c1,4.9,105.2,26.4,6.9,6.5,1.5
CCn1c(SC(C)C(=O)O)nnc1-c1cccnc1 (stereo not drawn),-6.2,90.4,1.7,-7.1,-2.9,1.3
CCCCn1c(O)c(N=Nc2ccccn2)c2ccccc21,-4.6,123.6,-7.6,-5.4,-2.9,-4.7
CC1(C(=O)NS(=O)(=O)c2cccc(OC(F)F)c2)CCN1C(=O)c1ccco1 (stereo not drawn),-6.6,·,58.5*,·,-3.1,0.7
O=C1c2sc3nc4n(c(=O)c3c2CCC1Br)CCCCC4 (stereo not drawn),-4.0,·,-0.5,-4.0,+,1.8
Cc1occc1C(=O)N1CCCC(Nc2ccc(F)cc2)C1 (stereo not drawn),-10.1,102.0,10.7,-0.4,1.8,0.5
O=C(CSc1nc(-c2ccc(F)cc2)cs1)Nc1ccccn1,-7.5,43.7*,-5.8,3.5,-3.0,-0.8
CC1CCCCC12NC(=O)N(CC(=O)NNC(=O)c1ccc(Br)cc1)C2=O (stereo not drawn),-6.2,122.5,-5.6,-3.1,36.0,-0.6
Cc1ccc(S(=O)(=O)NCc2ccco2)cc1C,·,102.5,1.9,-0.7,-0.5,1.1
CCOC(=O)c1cnc2c(C)cc(C)cc2c1NCCCN1CCOCC1,-3.0,108.8,-3.8,-0.3,1.5,29.2*
COc1ccccc1CNC(=O)COC(=O)c1cc([N+](=O)[O-])ccc1N1CCOCC1,-3.0,100.5,·,-9.3,4.9,1.3
NS(=O)(=O)c1ccc(NC(=O)CCc2ccccc2)cc1,-5.4,106.8*,-2.3,1.7,-6.3,-2.4
C/C(=N/NC(=O)c1cc(-c2cccc([N+](=O)[O-])c2)n[nH]1)c1cccc(O)c1,-2.2,74.5*,5.1,-8.5,-2.7,1.2
